# Screening results as filed in PubChem.
# A selection: hits, their analogues and other compounds. The true share with any hit is near 2.2%.
# IEC-6 cytotox: IEC-6 cytotoxicity, counter-screen for KLF5 inhibitors; luminescence viability; 0.78% of 290,000 active; inhibition, % at 5 µM; AID 1825
# Ba/F3 V617F tox: loss of viability in JAK2V617F-driven Ba/F3 cells; Ba/F3 EpoR-JAK2V617F viability, ATP luminescence; inhibition, % at 5.6 µM; 1.1% of 220,000 active; AID 1446;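 active = inhibition above the campaign mean plus 3 SD over all tested compounds, cut at about 24% in these data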;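 also: cytokine-independent growth of Ba/F3 cells driven by EpoR plus mutant JAK2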
# APP 5UTR inh: APP translation inhibition; 0.82% of 190,000 active; inhibition, % at 2 µM; AID 1285; SH-SY5Y APP 5'UTR-luciferase reporter, luminescence;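 active = inhibition above a set limit, derived from the sample mean plus 3 SD, cut at about 45% in these data; inconclusive = one replicate passes the limit while the other fails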
# aSyn 5UTR inh: MLPCN primary screen, SNCA 5' untranslated region | alpha-synuclein 5'UTR reporter, inhibitor activity | inhibition, % (tested at 7.5 µM) | 0.82% of 300,000 active | AID 1813; in the data active = inhibition above about 60%; inconclusive = no clear call, values can overlap the other calls;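 also: H4 neuroglioblastoma cells stably carrying SNCA 5'UTR luciferase fusion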
# BaF3 parental: reduces parental Ba/F3 cell viability, JAK2V617F counter-screen; CellTiter-Glo ATP luminescence; inhibition, % at 5.6 µM; 1.1% of 220,000 active; AID 1486;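 active = inhibition above a per-campaign cutoff, the mean inhibition of all tested compounds plus 3 SD, cut at about 27% in these data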
# KLF5 inh: kruppel-like factor 5 inhibition. 0.23% of 290,000 active. inhibition, % at 5 µM. DLD-1 KLF5 promoter-luciferase reporter, luminescence;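 active = inhibition above a per-plate limit of that plate's mean compound inhibition plus 3 SD, cut at about 60% in these data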;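 also: higher means less KLF5 promoter-driven luciferase light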
# IEC-6 cytotox cf: IEC-6 cytotoxicity, confirmation assay; IEC-6 rat intestinal epithelial viability, luminescence; shares compounds with IEC-6 cytotox; 63% of 1,900 active; inhibition, % at 5 µM
# Hits are given with their value; . = inactive; ? = inconclusive; / = no result shown. Rule as the data show it, unless noted: active = inhibition above about 22%; inactive = the rest.
SMILES,IEC-6 cytotox,Ba/F3 V617F tox,APP 5UTR inh,aSyn 5UTR inh,BaF3 parental,KLF5 inh,IEC-6 cytotox cf
CCCCNc1ncnc2c1cnn2-c1ccc(Cl)cc1,.,.,.,.,.,.,/
O=C1NNC(c2ccccc2)=N/C1=C\c1ccco1,.,.,/,.,.,.,/
O=C(CCC(=O)N1CCSc2ccccc21)NCc1ccccc1,.,/,/,.,/,.,/
CC(C)c1ccccc1NC(=O)CNC(C)c1ccc(F)cc1 (stereo not given),.,.,.,.,.,.,/
CC(NC(=O)C1CCN(c2nnc(N3CCCC3=O)s2)CC1)c1ccccc1 (stereo not given),.,/,/,.,/,.,/
CCOC(=O)c1ccc(NC(=O)CCNS(=O)(=O)c2cccs2)cc1,.,/,/,.,/,.,/
CCOC(=O)c1c(-c2ccco2)csc1NC(=O)COC(=O)c1cnccn1,/,/,/,.,/,/,/
COc1cc(C2NC(=S)NC(C)=C2C(=O)Nc2cc(C)cc(C)c2)ccc1O (stereo not given),.,.,/,.,.,.,/
C=CCCC(=O)NC1CC(C)(C)Cc2c1cnn2-c1ccc(OC)cc1 (stereo not given),.,/,/,.,/,.,/
NS(=O)(=O)c1ccc(CNC(=O)c2cc(=O)c3cc(Cl)ccc3o2)cc1,101,/,/,.,/,.,.
CC1CC(C)C[N+](=C2C=C(N3CCCC3)CC(C)(C)C2)C1 (stereo not given),35,92,.,.,72,.,23
CC(C)c1ccc(OCc2cccc(C(=O)N/N=C/c3cccnc3)c2)cc1,.,.,.,.,.,.,/
COc1c(F)c(F)c(C(=O)Nc2ccc(-c3nc4ccccc4[nH]3)cc2)c(F)c1F,27,.,.,.,.,.,.
O=C(CN1C(=O)COc2ccc(S(=O)(=O)N3CCOCC3)cc21)NCc1ccco1,.,.,/,.,.,.,/
Cc1cc(C)c(NC(=O)COC(=O)Cc2cccs2)c(C)c1,/,/,/,.,/,/,/
CN1CCN(c2ccc(NC(=O)c3ccc([N+](=O)[O-])o3)cc2Cl)CC1,90.2,/,/,?,/,.,28.8
Cc1ccccc1Nc1nnc(-c2ccc(C(=O)NCCO)cc2)c2ccccc12,.,/,/,.,/,.,/
O=C(CCc1ccccc1)Nc1ccncc1,.,.,.,.,.,.,/
CCc1ccc(OCC(=O)NNC(=S)NC(=O)C2CC2)c(Br)c1,30,/,/,/,/,.,.
O=C(N/N=C/c1ccco1)c1cc(-c2ccncc2)nc2ccccc12,31,/,/,.,/,.,.
Cc1nc(NC(=O)CN2CCC(O)(c3ccc(F)cc3)CC2)sc1C,.,.,/,.,.,.,/
Cc1ccc2nc(SCc3nnc(-c4ccccc4Br)o3)[nH]c2c1,22,.,.,.,.,.,.
CCc1ccc(-n2cc(-c3ccc(F)cc3)[n+]3c2SCCC3)cc1,28,83,.,.,74,.,26
Cc1ccc(NC(=O)c2nsc(Cl)c2Cl)cc1,24,.,/,.,.,.,.
Cc1ccc(S(=O)(=O)N(C)C)cc1NC(=S)Nc1cccc2ccccc12,61.7,/,/,.,/,.,.
SMILES,IEC-6 cytotox,Ba/F3 V617F tox,APP 5UTR inh,aSyn 5UTR inh,BaF3 parental,KLF5 inh,IEC-6 cytotox cf
COc1cccc(-n2nc(C#N)c(Cl)cc2=O)c1,28,.,91,.,.,.,29
Cc1ccc(C)c(S(=O)(=O)N2CCC(c3nc4c(nnn4Cc4ccc5c(c4)OCCO5)c(=O)[nH]3)CC2)c1,.,/,/,.,/,.,/
CCCNC(=O)c1onc(CSc2ccc(F)cc2)c1C(=O)NCCOC,/,/,/,.,/,/,/
Cc1ccc(/C=N/NC(=O)c2ccc3ccccc3c2)s1,82,/,/,.,/,.,50
Cc1ccc(C(=O)Nc2ccn(Cc3ccc(F)cc3)n2)o1,74,.,.,.,.,.,.
COc1ccc(NC2=C(NC(C)=O)C(=O)c3ccccc3C2=O)cc1,44,/,/,.,/,.,.
O=C(C1=C[C@H](c2ccccc2)C[C@H](OCCCCO)O1)N1CCN(Cc2ccccc2)CC1,.,.,.,.,.,.,/
CC(OC(=O)c1ccc(Cl)nc1)C(=O)NCc1ccc2c(c1)OCO2 (stereo not given),/,/,/,.,/,/,/
CCc1c(C)nc(Nc2nc(C)c3ccc(OC)cc3n2)[nH]c1=O,.,.,.,.,.,.,/
CC1(C)N=C(N)N=C(N)N1c1ccc(Oc2ccc(Cl)cc2)c(Cl)c1,55,/,/,85,/,.,33
O=C(NCC1OCCc2ccccc21)c1cc(COc2c(F)cccc2F)on1 (stereo not given),82,98,.,.,103,.,.
COc1cc(C(=O)Nc2ccc3c(c2)Cc2ccccc2-3)cc(OC)c1OC,.,.,.,.,.,.,/
CCc1ccc(S(=O)(=O)/N=C2\C=C(Nc3cccc(C(=O)O)c3)C(=O)c3ccccc32)cc1,.,/,/,.,/,.,/
O=c1c(Cl)c(Cl)cnn1Cc1nnc(-c2ccccc2Br)o1,30,.,94,.,.,.,.
CCCOc1ccc(-c2c(C(=O)N/N=C/c3cccnc3)nnn2-c2nonc2N)cc1,.,/,/,.,/,.,/
COc1ccc(/C=N/NC(=O)c2cccc(NC(=O)c3ccccc3Cl)c2)cc1,72,/,/,.,/,.,50
CCC(=O)c1ccc(OCC(=O)Nc2nc(-c3cccnc3)cs2)cc1,/,/,/,.,/,/,/
CN1Cc2c(N3CCOCC3)nc3sc(C#N)c(N)c3c2CC1(C)C,.,.,/,.,.,.,/
CC(C)n1cc(/C=N/Nc2ccc(C(=O)O)cc2)c2ccccc21,35,/,/,.,/,.,55
Cc1ccc(NC(=O)CN2C(=O)NC3(CCCCC3C)C2=O)cc1S(=O)(=O)N1CCCCC1 (stereo not given),/,/,/,.,/,/,/
O=[N+]([O-])c1c(Nc2ccccc2O)cc(Cl)c2nonc12,96,/,/,.,/,.,43
